The list is not random: actives were taken first. Their share in the collection is about 8%.
FMDV inh: blocks foot and mouth disease virus. 1.2% of 410,000 active. FMDV antiviral cell-based qHTS. Potency, µM (top dose mostly 57.9 µM), for the others: top-dose activity change, negative = inhibition, usual class: inhibitors; calls by dose curve; tested in HEK293T cells; further: read-out not given here; potency means the concentration at half of the fitted maximal effect; on the % scale 0 is the no-effect control and ±100 the full control effect; nearly all actives have a fitted effect of over 45% in size
HCMV antiviral: human cytomegalovirus inhibition; 4.5% of 410,000 active; AID 1259415; HFF cells, HCMV-luciferase reporter, 72 h; stronger effect = lower value; activity change, negative = inhibition, % at 57.5 µM; in the data active means activity change below about -60%; inconclusive means no clear call, values can overlap the other calls; inactive means above about -39%; further: on the % scale 0 is the no-effect control and ±100 the full control effect
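Human foreskin fibroblasts infected with luciferase-reporter HCMV at MOI 1 PFU/cell, compounds at two doses. Luciferase measured 72 h post infection; normalized to buffer-only basal and Salinomycin (10uM) controls.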
SARS PLpro yeast: blocks SARS-CoV papain-like protease in a yeast assay | 0.19% of 330,000 active | Potency, µM (series often up to 32.9 µM), for inactives: top-dose activity, positive = growth rescue, hits mostly activators | S. cerevisiae expressing SARS-CoV PLpro, growth rescue; calls by dose curve; further: potency means the concentration at half of the fitted maximal effect; 0% is about no effect; nearly all actives have a fitted effect of over 55% in size
LASV entry inh: Lassa virus entry inhibition; Lassa virus pseudotype entry inhibition, cell reporter; Potency, µM (top dose mostly 37.9 µM), for inactives: at the highest dose activity change, negative = inhibition, most hits filed as inhibitors; 1.2% of 300,000 active; calls by dose curve; tested in HEK293 cells; further: potency means the concentration at half of the fitted maximal effect; on the % scale 0 is the no-effect control and ±100 the full control effect; nearly all actives have a fitted effect of over 50% in size
MARV entry inh: blocks Marburg virus binding to or entry into cells. Potency, µM (highest dose often 37.8 µM), without a hit: at the top dose activity change, negative = inhibition, most hits filed as inhibitors. 1.8% of 300,000 active. Marburg virus pseudotyped entry inhibition, cell reporter; calls by dose curve; tested in HEK293 cells; further: potency means the concentration at half of the fitted maximal effect; on the % scale 0 is the no-effect control and ±100 the full control effect
HCV inh: inhibitors of hepatitis C virus infection; Huh7.5.1 HCVcc-Cre infection, luciferase reporter, 44 h; Potency, µM (highest dose often 41.8 µM), inactives show top-dose activity change, negative = inhibition, actives largely listed as inhibitors; 3.4% of 340,000 active; active means well fitted inhibition curve with a large enough effect; inconclusive means small, poorly fitted or top-dose-only effect, or another doubt; inactive means no such curve, though single readings can be large or run the other way; further: potency means the concentration at half of the fitted maximal effect; on the % scale 0 is the no-effect control and ±100 the full control effect
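After 44 h co-culture of compound, cells and HCVcc-Cre (~0.5 moi), substrate is added for 15 min at room temperature and luciferase measured over 15 sec. Cells were seeded at 1,000/well and pre-cultured 4 h.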
Numbers without * were called inactive; ? = inconclusive; . = no result shown; [ ] = another dose, or the depositor's remark.

SMILES | FMDV inh | HCMV antiviral | SARS PLpro yeast | LASV entry inh | MARV entry inh | HCV inh
CN(C)c1ccc(-c2nc3ccccc3c(=O)[nH]2)cc1 | -59% | 2 | -1% | . | . | -4%
O=C(O)C(C(=O)/C=C/c1ccco1)=C1SCCS1 | 10% | ? | -3% | 3% | 3% | 20%
c1ccc(OCCOCCN2CCN(C(c3ccccc3)c3ccccc3)CC2)cc1 | -20% | ? | -14% | ? | ? | ?
CCc1ccc(C2=NNC(=Nc3cccc(S(=O)(=O)N(C)C)c3)SC2)cc1 | -7% | -99* | -10% | ? | ? | 4.5µM*
COc1ccc(CCNC2CC(=O)N(CCc3ccccc3)C2=O)cc1 (stereo unspecified) | . | 0 | -17% | -23% | 22% | -2%
COc1cc(C(=O)N2CCC2(C)C(=O)O)cc(OC)c1OC (stereo unspecified) | -29% | -13 | . | . | . | .
CN(C)CCCN(C(=O)c1ccc2c(c1)CCCC2)c1nc2ccc(Cl)cc2s1 | 28µM* | -79* | -36% | ? | ? | 7.9µM*
CCOc1ccccc1Nc1nnc(SCC(=O)N2CCCC2)s1 | 18% | 141 | 1% | 13% | 13% | 25µM*
CN(C1=NS(=O)(=O)c2ccccc21)c1ccc(OC(=O)c2ccncc2)cc1 | -13% | -3 | 0% | . | . | 6%
CCCC[C@]12Cc3c(ccc4ccccc34)[C@H](O1)C1=C(O2)C(=O)c2ccccc2C1=O | . | . | . | . | 22%[14.2 µM] | .
Cc1ccc(C(=O)NC(=S)Nc2ccc(NC(=O)c3cccc(Cl)c3)cc2)cc1 | 3% | ? | 6% | 2.3µM* | 1.3µM* | -11%
CC(C)C[C@H]1CNC(=S)N1C[C@H]1CCCN1C[C@H](Cc1ccc(O)cc1)N1C[C@H](Cc2ccc(O)cc2)N(CC2CCCCCC2)C1=S | -8% | -83* | . | . | . | .
COc1cc(C=CC(=O)c2ccccc2)cc(OC)c1OC | 16µM* | 4 | . | . | . | .
COc1ccc2cc(C(=O)/C=C/c3cc(OC)c(OC)c(OC)c3)ccc2c1 | -10% | -15 | 10% | -30%[46.1 µM] | ? | ?
COc1cccc(-c2nnc(NC(=O)c3ccc(S(=O)(=O)N4CC(C)OC(C)C4)cc3)o2)c1 (stereo unspecified) | -11% | -94* | 4% | ? | ? | ?
O=C(Nc1ccccn1)c1cc(-c2cccc(Cl)c2)nc2ccccc12 | -18% | -71* | -1% | ? | ? | 16µM*
CC1=C(C(=O)N(C(C)C)C(C)C)CC(CC(=O)NCCN2CCOCC2)C(=O)N1Cc1ccc(C(C)(C)C)cc1 (stereo unspecified) | -18% | -11 | . | . | . | .
CC(C)NC(=O)/C(C#N)=C/c1cccc(NC(=O)c2ccccc2Cl)c1 | 14µM* | 41 | -61% | 7% | ? | -2%
Cc1cccc(NC(=O)CNC(=O)Cn2ncc(Cl)c(Cl)c2=O)c1C | 22µM* | . | 8% | ? | ? | 0.71µM*
COc1cccc(C(=O)NCC2Cc3c(F)ccc(-c4ncccn4)c3O2)c1OC (stereo unspecified) | -10% | . | . | . | . | .
CCN1CCc2nc3sc(C(=O)c4ccccc4)c(N)c3cc2C1 | 34% | 10 | . | 31%[46.1 µM] | ? | .
CSc1nc(C)c2c(n1)N(c1cccc(C)c1)CC2 | -17% | -26 | -14% | -2% | 1% | 10µM*
O=C(Nc1ccc(-c2nnn(CC(=O)N3CCN(C(=O)c4ccco4)CC3)n2)cc1)c1ccc(F)cc1 | -16% | -14 | -1% | . | . | 10µM*
O=C1NC(=Nc2ccc(O)cc2)S/C1=C/c1ccco1 | 5% | -1 | 2% | 4.6µM* | ? | ?
CC(C)N1CCc2c(sc(NC(=O)CCS(=O)(=O)c3ccccc3)c2C(N)=O)C1 | 12% | -111* | -4% | . | . | -11%
COc1ccc(-c2nc(SCC(=O)NC3CCCC3)c(-c3ccc(F)cc3)[nH]2)cc1OC | -19% | -7 | . | -17%[46.1 µM] | ? | .
C=Cc1ccc(Cn2c(C)c(C(=O)NCc3ccc(C#N)cc3)sc2=O)cc1 | ? | -60* | . | . | . | .
CCN(CC)c1ccc(/C=C/c2cc(-c3ccccc3)c3ccccc3n2)cc1 | -35% | -38 | -1% | . | . | 14µM*
Cc1occc1C(=O)Nc1nnc(C(F)(F)F)s1 | 36% | -10 | -21% | 43% | -4% | 3%
